Data taken from PubChem BioAssay AID720697 (Broad Institute, 2013).
Measured potencies and affinities stand elsewhere. Inconclusive results are not listed. Calls of active or inactive are those of the source.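 The calls were made as follows: active = signal loss with fitted half-maximal concentration at or below twice the top valid tested dose in every test run; inconclusive = runs disagree, flat 30 to 70% signal loss, or poor fit; inactive = all runs flat, opposite direction, or potency beyond limit.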

Assay: HEK293T cytotoxicity, dose response, cytotoxicity control for miR-122 modulator project, cell-based, inhibitor set, cherry-pick, set 2 (AID 720697)
Settings: HEK293T viability, CellTiter-Glo luminescence, 48 h; series mostly up to 26 µM

| Structure (SMILES) | outcome |
| --- | --- |
| COc1ccc(N2CCN(C(=O)CSc3nnc(CNc4ccccc4)o3)CC2)cc1 | inactive |
| O=C(NC[C@H]1[C@H](c2ccccc2)[C@H](CO)N1CC1CCCC1)c1ccncc1 | inactive |
| CO[C@@H]1CN(C)C(=O)c2ccc(NS(=O)(=O)c3ccc(C)cc3)cc2OC[C@@H](C)N(C(=O)NC(C)C)C[C@H]1C | inactive |
| O=C(c1cccnc1)N1C[C@H]2[C@@H](c3ccccc31)[C@H](CO)N2C(=O)Nc1ccccc1Cl | inactive |
